Results published in the OligoGym collection.

molecular target: GNLY; test: pooled miR-30 sensor sort-seq; sequence = guide strand; conditions: shRNA
Further: reference of the scale not given here.

Sequence	sensor-assay potency score (higher = more potent)
TTGGAAACACTTCTCTGGGTGG	-0.134
TATACACAACCTGAGGTCCTCA	-0.844
TTGCCAGGTCGTAGTACTCAGG	-1.35
TTCAGTTTTTGGACTATCGTCA	0.462
TTTGGTCAACAGGTCACCCTGG	0.282
TTTCTCCTCATCACGCAGGTGG	-0.588
TTGGACTATCGTCAGACAGGTC	-0.895
ATTGGAAACACTTCTCTGGGTG	0.184
TTTTGGACTATCGTCAGACAGG	-1.31
TTGGTCAACAGGTCACCCTGGG	-0.135
TTTTGGTCAACAGGTCACCCTG	-1.53
ACTATCGTCAGACAGGTCCTGT	-0.334

molecular target: GOLGA1; test: as above; conditions: shRNA

Sequence	sensor-assay potency score (higher = more potent)
TTAAGTCTGATGACATCTGATT	-1.11
TTTATCTTCTGCAAGTTTCGGA	0.43
TATTTTACTTAGTTCCTGCTGC	0.934
TATCACATGATCTCTCTGCTCT	0.568
TTCTAATGCAATTTCAAGCTTC	0.23
TGATCTTACTTTCTGCACCTGT	-0.0709
TATGGTCTTATTTTTCTCCAGA	-0.384
TTGAGTTTCAGCAGTGACCTTT	0.403
TTCGAAGAGCTCATTATCGGGT	0.0609
